According to PubChem BioAssay (NCATS):
Results filed as inconclusive are left out. Active and inactive are the calls of the source. Calls follow the shape of the dose curve; as a rule, active = well fitted curve in the direction sought with a large enough effect; inconclusive = small, poorly fitted or top-dose-only effect, or another doubt; inactive = no such curve, though single readings can be large; an effect the other way counts as inactive or inconclusive.

What was measured:
[1] = qHTS of pediatric cancer cell lines to identify multiple opportunities for drug repurposing: Primary screen for TC32 cells (AID 1347089); also: nearly all actives have a fitted effect of over 60% in size
Summary of the method: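 Measured quantity: luminescence from CellTiter-Glo, reflecting metabolically active TC32 cells following 48 h of compound. Curves came straight from multi-point titrations, with 8 or 11 points in primary and 11 in confirmatory screening.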

[2] = qHTS of pediatric cancer cell lines to identify multiple opportunities for drug repurposing: Primary screen for DAOY cells (AID 1347090); also: nearly all actives have a fitted effect of over 55% in size
Summary of the method: (§1)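 Eight- or eleven-point concentration series, 48 h treatment at 37 degrees C in growth media; readout CellTiter-Glo luminescence. Potency and efficacy were taken from the concentration-response curves.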

[3] = qHTS of pediatric cancer cell lines to identify multiple opportunities for drug repurposing: Primary screen for A673 cells (AID 1347092); also: nearly all actives have a fitted effect of over 45% in size
Summary of the method: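 Cells are plated, rested 5 h, dosed by pintool, incubated 48 h, then lysed with CellTiter-Glo and read by luminescence. DMSO is the neutral control; bortezomib at 2.3 uM final is the positive control.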

[4] = qHTS of pediatric cancer cell lines to identify multiple opportunities for drug repurposing: Primary screen for SK-N-MC cells (AID 1347093)
Summary of the method: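 Metabolically active cells were quantified by ATP-dependent luminescence (CellTiter-Glo, 15 min at room temperature) following 48 h treatment. Cells had been plated at 500-1,000 per well and settled for 5 h beforehand.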

[5] = qHTS of pediatric cancer cell lines to identify multiple opportunities for drug repurposing: Primary screen for BT-37 cells (AID 1347094)
Summary of the method: (§2)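 Following a 5-hour attachment period, cells at 500-1,000/well received compounds and were cultured for 48 hours. CellTiter-Glo was added and luminescence read to estimate viable, metabolically active cells.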

[6] = qHTS of pediatric cancer cell lines to identify multiple opportunities for drug repurposing: Primary screen for NB-EBc1 cells (AID 1347095)
Summary of the method: as §2

[7] = qHTS of pediatric cancer cell lines to identify multiple opportunities for drug repurposing: Primary screen for SJ-GBM2 cells (AID 1347091)
Summary of the method: as §1

Measured: Potency
Potency is read from the fitted curve at half-maximal effect.

CC(=O)OCCN1C(=O)c2c(C)nc3ccc(S(=O)(=O)N4CCOCC4)cc3c2C1=O
inactive: [1] | [2] | [6]
active: [3] 7430 nM | [4] 20900 nM | [5] 5440 nM

CC(C)c1cc(C(=O)N2Cc3ccc(CN4CCN(C)CC4)cc3C2)c(O)cc1O
active: [1] 1040 nM | [2] 935 nM | [4] 332 nM | [6] 132 nM

C=CC(=O)Nc1cccc(Oc2nc(Nc3ccc(N4CCN(C)CC4)cc3)ncc2Cl)c1
active: [1] 7390 nM | [2] 935 nM | [3] 935 nM | [4] 469 nM | [5] 21700 nM | [6] 2350 nM

O=C1CCC[C@@H]2[C@H]3CCC[N+]4([O-])CCC[C@@H](CN12)[C@@H]34 (stereo partly drawn)
not listed: [7]
inactive: all other assays above

O=c1[nH]c(=O)n(C2CCCO2)cc1F (stereo not drawn)
not listed: [7]
inactive: all other assays above

C[C@@H](Oc1cc(-n2cnc3ccc(CN4CCN(C)CC4)cc32)sc1C(N)=O)c1ccccc1C(F)(F)F
active: [1] 294 nM | [7] 29.6 nM | [3] 74.3 nM | [4] 105 nM | [5] 153 nM | [6] 46.9 nM

CC[C@@H]1C(=O)N(C)c2cnc(Nc3ccc(C(=O)NC4CCN(C)CC4)cc3OC)nc2N1C1CCCC1
active: [1] 234 nM | [7] 37.2 nM | [3] 37.2 nM | [4] 59 nM | [5] 172 nM | [6] 148 nM

CCC[C@H](NC(=O)C(C#N)=Cc1cccc(Br)n1)c1ccccc1
inactive: [1]
active: [7] 8330 nM | [3] 9350 nM | [4] 18700 nM | [6] 8330 nM

O=C(Nc1ncc(-c2cc(C(F)F)nn2-c2c(Cl)cccc2Cl)s1)C1CC1
active: [1] 1310 nM | [7] 332 nM | [3] 296 nM | [4] 296 nM | [5] 863 nM | [6] 296 nM

CC(C)(O)CCc1ccc(OCc2cc(-c3cccc(OC(F)F)c3)c3ncccc3c2)cc1
not listed: [2] | [4]
inactive: all other assays above

CN(C)c1nc(Cc2ccc(NC(=O)c3ccc4ccccc4c3)cc2)nc(Cl)c1CC(=O)O
not listed: [2]
inactive: all other assays above

COC(=O)C[C@](O)(CCCC(C)(C)O)C(=O)O[C@@H]1C(OC)=C[C@]23CCCN2CCc2cc4c(cc2[C@H]13)OCO4
not listed: [2] | [4]
inactive: all other assays above

Cn1cc(-c2[nH]c3cc(NC(=O)[C@H](N)C4CCCCC4)cc4c3c2C=NNC4=O)cn1
active: [1] 2620 nM | [7] 590 nM | [3] 5900 nM | [4] 296 nM | [6] 590 nM

Cc1cn2cc(C(=O)N(C)CCO)cc(N[C@@H]3CCOc4cccc(C)c43)c2n1
not listed: [2]
inactive: all other assays above

c1ccc2c(CCNc3ccc(Nc4ccncc4)cc3)c[nH]c2c1
active: [1] 20800 nM | [7] 5900 nM | [3] 18700 nM | [4] 1870 nM | [5] 4320 nM | [6] 2350 nM

CC(C)c1nn(-c2c(Cl)cccc2Cl)c2nc(Cc3ccc(OCCO)cc3)[nH]c(=O)c12
active: [1] 131 nM | [7] 41.8 nM | [3] 37.2 nM | [4] 41.8 nM | [5] 96.8 nM | [6] 93.5 nM

C=CC(=O)Nc1cc2c(Nc3ccc(F)c(Cl)c3)ncnc2cc1C#CC(C)(C)N1CCN(C)CC1
active: [1] 11700 nM | [7] 2960 nM | [3] 1480 nM | [5] 3850 nM | [6] 2960 nM

Nc1ccn([C@@H]2O[C@H](CO)[C@H](O)C2(F)F)c(=O)n1
active: [1] 117 nM | [7] 235 nM | [3] 18.7 nM | [4] 1320 nM | [5] 30.6 nM | [6] 935 nM

C[C@@]12O[C@@H](C[C@]1(O)CO)n1c3ccccc3c3c4c(c5c6ccccc6n2c5c31)CNC4=O
active: [1] 1860 nM | [7] 235 nM | [3] 743 nM | [4] 37.2 nM | [5] 4850 nM | [6] 1180 nM

COc1cc(Nc2ncc(F)c(Nc3ccc4c(n3)N(COP(=O)(O)O)C(=O)C(C)(C)O4)n2)cc(OC)c1OC
active: [7] 1480 nM | [3] 2960 nM | [4] 1320 nM | [6] 935 nM
inactive: [1] | [5]

O=C(C=Cc1cccc(S(=O)(=O)Nc2ccccc2)c1)NO
active: [1] 9540 nM | [7] 2150 nM | [4] 1210 nM | [5] 7030 nM | [6] 1910 nM
